Results published in PubChem BioAssay (NCATS).
Inconclusive results are not listed. Calls of active or inactive are those of the source. Unless noted, calls follow the shape of the full dose curve.

Legend:
[1] = Primary qHTS for inhibitors of SARS-S pseudo-typed particle cell entry (AID 1479145); details: SARS-S pseudotyped particle cell entry, luciferase reporter; series mostly up to 57.1 µM; also: nearly all actives have a fitted effect of over 45% in size; also: potency is read from the fitted curve at half-maximal effect
[2] = Primary qHTS for Huh7 cytotoxicity: counterscreen for inhibitors of MERS-S pseudotyped particle cell entry (AID 1479147); details: cell viability read-out; series mostly up to 57.1 µM; as to activity change, negative = cytotoxicity: % is scaled to controls: 0 for no effect and ±100 for the full control effect
[3] = Primary qHTS for inhibitors of MERS-S pseudo-typed particle cell entry (AID 1479149); details: MERS-S pseudotyped particle entry, luciferase; series mostly up to 57.1 µM; also: nearly all actives have a fitted effect of over 60% in size
[4] = Primary qHTS for Vero E6 cytotoxicity: counterscreen for inhibitors of SARS-S pseudo-typed particle cell entry (AID 1479150); details: cell viability; series mostly up to 57.1 µM; as to activity change, negative = cytotoxicity: % is scaled to controls: 0 for no effect and ±100 for the full control effect
[5] = target: Calcium and integrin-binding protein 1 (Homo sapiens) (UniProt Q99828); test: Primary qHTS for Identification of Calcium Integrin Binding Protein 1 (CIB1) Competitor (AID 1508620; active = well fitted curve in the direction sought with a large enough effect; an effect the other way counts as inactive or inconclusive;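 also: GST tagged CIB1 binding a fluorescein labelled alphaIIb integrin peptide tracer; top concentration of the series differs between compounds; % is scaled to controls: 0 for no effect and ±100 for the full control effect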); details: CIB1-GST / FITC-alphaIIb peptide fluorescence polarization; series mostly up to 114 µM
Summary of the method: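 Fluorescence polarization competition: CIB1-GST (1 uM final) preincubated with compound 15 min at room temperature, then FITC-labeled alphaIIb peptide (100 nM final) added for another 15 min. Polarization read at Ex 480/Em 540.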

[6] = Primary qHTS for small molecule stabilizers of the endoplasmic reticulum resident proteome: Secreted ER Calcium Modulated Protein (SERCaMP) assay (AID 1508630; active = well fitted curve in the direction sought with a large enough effect; an effect the other way counts as inactive or inconclusive; also: % is scaled to controls: 0 for no effect and ±100 for the full control effect); details: SH-SY5Y GLuc-SERCaMP (Gaussia luciferase released on ER calcium loss) secretion, thapsigargin, luminescence; series mostly up to 38.4 µM
Summary of the method: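 GLuc-SERCaMP-expressing SH-SY5Y cells, pretreated 16 h with compound, are challenged with thapsigargin to empty ER calcium stores; after 4 h, coelenterazine is added directly to the medium and luminescence is imaged.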

[7] = Primary qHTS for inhibitors of La Crosse Virus (LACV) - induced cell death in SH-SY5Y cells (AID 1508616; active = well fitted curve in the direction sought with a large enough effect; an effect the other way counts as inactive or inconclusive;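 also: top concentration of the series differs between compounds; 0% = infected DMSO wells and 100% = uninfected DMSO wells; higher means more rescue of cells from virus-induced death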); details: SH-SY5Y LACV cytopathicity rescue, ATP luminescence, 6 d; series mostly up to 4.29 µM
Summary of the method: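 Readout was luminescence from ATPLite 1step added after a 6-day LACV infection (0.01 MOI) of SH-SY5Y cells that had received pin-transferred compound 24 hr after seeding.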

[8] = Counterscreen qHTS for small molecule stabilizers of the endoplasmic reticulum resident proteome: GLuc-NoTag assay (AID 1508627; active = well fitted curve in the direction sought with a large enough effect; an effect the other way counts as inactive or inconclusive;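 also: SH-SY5Y cells given compound then 100 nM thapsigargin to empty ER calcium; 0% = thapsigargin alone and -100% = DMSO vehicle control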); details: Gaussia luciferase NoTag secretion counterscreen, luminescence, thapsigargin 100 nM for final 4 h; series mostly up to 76.4 µM
Summary of the method: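 SH-SY5Y cells stably expressing constitutively secreted GLuc (no SERCaMP tag) were pre-incubated 5 h, treated with compound for 19 h, then 100 nM thapsigargin for 4 h at 37C; medium GLuc read by coelenterazine luminescence.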

[9] = Confirmatory qHTS for small molecule stabilizers of the endoplasmic reticulum resident proteome: Secreted ER Calcium Modulated Protein (SERCaMP) assay (AID 1508628; active = well fitted curve in the direction sought with a large enough effect; an effect the other way counts as inactive or inconclusive;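 also: SH-SY5Y cells given compound 16 h then thapsigargin 100 nM for 4 h; % is scaled to controls: 0 for no effect and ±100 for the full control effect; nearly all actives have a fitted effect of over 40% in size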); details: SERCaMP secreted luciferase ER calcium/proteostasis reporter; series mostly up to 76.3 µM
Summary of the method: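 We seeded SH-SY5Y-GLuc-SERCaMP cells, added compounds (three concentrations in the primary run, eleven up to 76.6 uM in confirmation), incubated 16 h, depleted ER calcium with thapsigargin, and read luciferase 4 h later.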

Chain of Calcium and integrin-binding protein 1 (Homo sapiens) (Q99828 whole entry, looked up): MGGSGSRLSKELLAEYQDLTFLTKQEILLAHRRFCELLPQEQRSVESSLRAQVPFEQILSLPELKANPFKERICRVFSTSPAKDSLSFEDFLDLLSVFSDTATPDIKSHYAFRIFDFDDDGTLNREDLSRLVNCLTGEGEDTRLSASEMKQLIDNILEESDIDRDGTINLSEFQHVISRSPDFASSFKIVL

CCCCCCCCCCC[C@@H](C[C@@H]1OC(=O)[C@H]1CCCCCC)OC(=O)[C@H](CC(C)C)NC=O
inactive: Potency [1] | Potency [2] | Potency [3] | Potency [4]

CCC[C@@]1(CCc2ccccc2)CC(O)=C([C@H](CC)c2cccc(NS(=O)(=O)c3ccc(C(F)(F)F)cn3)c2)C(=O)O1
inactive: Potency [1] | Potency [2] | Potency [3] | Potency [4]

CC(=O)OCC(=O)[C@@]1(O)[C@H](OC(C)=O)C[C@H]2[C@@H]3CCC4=CC(=O)C=C[C@]4(C)[C@@]3(F)[C@@H](O)C[C@@]21C
inactive: Potency [1] | Potency [2] | Potency [3] | Potency [4]

CC(C)NCC(O)c1ccc(NS(C)(=O)=O)cc1 (stereo not given)
inactive: Potency [1] | Potency [2] | Potency [3] | Potency [4]

CC(C)OC(=O)OCOP(=O)(CO[C@H](C)Cn1cnc2c(N)ncnc21)OCOC(=O)OC(C)C
inactive: Potency [1] | Potency [2] | Potency [3] | Potency [4]

O=C(O)c1cc(=O)c2c(OCC(O)COc3cccc4oc(C(=O)O)cc(=O)c34)cccc2o1
inactive: Potency [1] | Potency [2] | Potency [3] | Potency [4]

N[C@@H](Cc1cc(I)c(Oc2ccc(O)c(I)c2)c(I)c1)C(=O)O
inactive: Potency [1] | Potency [2] | Potency [3] | Potency [4]

NS(=O)(=O)c1cc2c(cc1Cl)NC(C(Cl)Cl)NS2(=O)=O (stereo not given)
inactive: Potency [1] | Potency [2] | Potency [3] | Potency [4]

Cn1c(=O)c2[nH]c(Br)nc2n(C)c1=O
inactive: Potency [1] | Potency [2] | Potency [3] | Potency [4]

O=C(O)CCCCCCCC(=O)O
inactive: Potency [1] | Potency [2] | Potency [3] | Potency [4]

CCN(Cc1ccncc1)C(=O)C(CO)c1ccccc1 (stereo not given)
inactive: Potency [1] | Potency [2] | Potency [3] | Potency [4]

CN(C)CCOC(=O)COc1ccc(Cl)cc1
inactive: Potency [1] | Potency [2] | Potency [3] | Potency [4]

C/C(=N\O)[C@@H](C)NCC(C)(C)CN[C@H](C)/C(C)=N/O
inactive: Potency [1] | Potency [2] | Potency [3] | Potency [4]

O=P(O)(O)C(O)(Cn1ccnc1)P(=O)(O)O
inactive: Potency [1] | Potency [2] | Potency [3] | Potency [4]

O=C(c1ccccc1)C(O)c1ccccc1 (stereo not given)
inactive: Potency [1] | Potency [2] | Potency [3] | Potency [4]

NC(=O)NC(=O)Cc1ccccc1
inactive: Potency [1] | Potency [2] | Potency [3] | Potency [4]

Cc1ccccc1C(=O)N1CC/C(=N\OS(=O)(=O)O)c2ccc(Cl)cc21
inactive: Potency [1] | Potency [2] | Potency [3] | Potency [4]

CC(=O)N=c1sc(S(N)(=O)=O)nn1C
inactive: Potency [1] | Potency [2] | Potency [3] | Potency [4]

Nc1nc(-c2ccccc2)c(Br)c(=O)[nH]1
inactive: Potency [1] | Potency [2] | Potency [3] | Potency [4]

Oc1ccc(OCc2ccccc2)cc1
inactive: Potency [1] | Potency [2] | Potency [3] | Potency [4]

O=C1c2ccccc2C(=O)c2c1ccc(O)c2O
inactive: Potency [1] | Potency [2] | Potency [3] | Potency [4]

CN(CC1(C)CCCO1)S(=O)(=O)c1ccc(Cl)c(S(N)(=O)=O)c1 (stereo not given)
inactive: Potency [1] | Potency [2] | Potency [3] | Potency [4]

NC(=O)c1cc[n+](CC2=C(C(=O)[O-])N3C(=O)[C@@H](NC(=O)Cc4cccs4)[C@H]3SC2)cc1
inactive: Potency [1] | Potency [2] | Potency [3] | Potency [4]

CCOC(=O)Oc1ccc(CCNC(=O)[C@H](CCSC)NC(C)=O)cc1OC(=O)OCC
inactive: Potency [1] | Potency [2] | Potency [3] | Potency [4]

C[C@](O)(CS(=O)(=O)c1ccc(F)cc1)C(=O)Nc1ccc(C#N)c(C(F)(F)F)c1
inactive: Potency [1] | Potency [2] | Potency [3] | Potency [4] | Potency [5] | Potency [6]

CO[C@@]1(NC(=O)C(C(=O)O)c2ccc(O)cc2)C(=O)N2C(C(=O)O)=C(CSc3nnnn3C)CO[C@@H]21 (stereo not given in full)
inactive: Potency [1] | Potency [2] | Potency [4]

CC(C(=O)O)c1ccc(C(=O)c2ccccc2)s1 (stereo not given)
inactive: Potency [1] | Potency [2] | Potency [3] | Potency [4]

CC(=O)Nc1ccc(CC(=O)O)cc1
inactive: Potency [1] | Potency [2] | Potency [4]

CC(C)[C@H]1C(=O)N2CCC[C@H]2[C@]2(O)O[C@](NC(=O)[C@@H]3C[C@@H]4c5cccc6[nH]cc(c56)C[C@H]4N(C)C3)(C(C)C)C(=O)N12
inactive: Potency [1] | Potency [2] | Potency [4]

Cc1nnc(SCC2=C(C(=O)O)N3C(=O)[C@@H](NC(=O)Cn4cnnn4)[C@H]3SC2)s1
inactive: Potency [1] | Potency [2] | Potency [3] | Potency [4]

O=c1oc2ccccc2c(O)c1Cc1c(O)c2ccccc2oc1=O
inactive: Potency [1] | Potency [2] | Potency [3] | Potency [4] | outcome [7] | outcome [8] | Potency [9]

C[C@]12CCC(=O)C=C1CC[C@H]1[C@@H]3CC[C@](O)(C(=O)CO)[C@@]3(C)C[C@H](O)[C@@]12F
inactive: Potency [1] | Potency [2] | Potency [3] | Potency [4]

CN(C)CCc1c[nH]c2ccc(Cn3cncn3)cc12
inactive: Potency [1] | Potency [2] | Potency [3] | Potency [4]

NC(N)=NCCN1CCCCCCC1
inactive: outcome [1] inactive [at 0.573 µM] | outcome [2] inactive [at 0.573 µM] | outcome [3] inactive [at 0.573 µM] | activity change, negative = cytotoxicity [4] 3.58% [at 0.573 µM]

Nc1ccc(C(=O)O)cc1
inactive: Potency [1] | Potency [2] | Potency [3] | Potency [4]

CC[N+](CC)(CC)CCOc1cccc(OCC[N+](CC)(CC)CC)c1OCC[N+](CC)(CC)CC
inactive: Potency [1] | Potency [2] | Potency [3] | Potency [4]

CCCCCCCN(CC)CCCC(O)c1ccc(NS(C)(=O)=O)cc1 (stereo not given)
inactive: Potency [1] | Potency [2] | Potency [3] | Potency [4]

O=c1cc[nH]c(=O)[nH]1
inactive: Potency [1] | Potency [2] | Potency [3] | Potency [4]

CCOc1cc(CC(=O)N[C@@H](CC(C)C)c2ccccc2N2CCCCC2)ccc1C(=O)O
inactive: Potency [1] | Potency [2] | Potency [3] | Potency [4]

Nc1ccn(C[C@@H](CO)OCP(=O)(O)O)c(=O)n1
inactive: outcome [1] inactive [at 0.573 µM] | outcome [2] inactive [at 0.573 µM] | outcome [3] inactive [at 0.573 µM] | activity change, negative = cytotoxicity [4] -5.43% [at 0.573 µM]

Clc1cccc(C(c2ccc3nc[nH]c3c2)n2ccnc2)c1 (stereo not given)
inactive: Potency [1] | Potency [2] | Potency [3] | Potency [4]

O=C(Oc1ccccc1)c1ccccc1O
inactive: Potency [1] | Potency [2] | Potency [3] | Potency [4]

Nc1nc(Cl)nc2c1ncn2[C@@H]1O[C@H](CO)[C@@H](O)[C@@H]1F
inactive: Potency [2] | Potency [4]
active: Potency [1] 20 µM

CCCCCCCC(=O)OCC(COC(=O)CCCCCCC)OC(=O)CCCCCCC
inactive: Potency [1] | Potency [2] | Potency [3] | Potency [4]

CN1C[C@H](C(=O)N[C@]2(C)O[C@@]3(O)[C@@H]4CCCN4C(=O)[C@H](Cc4ccccc4)N3C2=O)C=C2c3cccc4[nH]cc(c34)C[C@H]21
inactive: Potency [1] | Potency [2] | Potency [3] | Potency [4]

O=C1O[C@H](CO)[C@@H](O)[C@H](O)[C@H]1O
inactive: Potency [1] | Potency [2] | Potency [3] | Potency [4]
